# Where “and” joins values, the source holds several entries; their conditions need not be identical. Equal entries are not always repeated. Results filed as inconclusive are left out. Calls of active or inactive are those of the source.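 Rule for the calls, unless noted: active = thallium flux through the channel raised or lowered by more than 3 SD from vehicle-only wells, actives on both sides; inactive = the rest.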
# What was measured:
# [1] = compounds altering viability of human ES cells (AID 493140; call rule not given here;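 note: cells exposed to compounds for four days before counting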); conditions: human embryonic stem cell survival screen; stronger effect = higher value
# [2] = P. berghei load reduction in hepatocytes – cell-based, HepG2, luciferase luminescence, HepG2 viability, primary screen (AID 624349; in the data active = parasite load remaining mostly below about 12%, no sharp cut-off; inactive = mostly above about 10%;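 note: 100% = mean of DMSO negative control wells on the same plate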); conditions: P. berghei liver stage in HepG2, luciferase luminescence, concentration not given here; parasite load remaining: stronger effect = lower value; viability: measured here: HepG2 viability without parasites
# [3] = signal quenchers or enhancers, Cy5 substrate/SSB – biochemical, NIH Clinical Collection, E. coli SSB, artefact control for HCV NS3 helicase inhibitor project (AID 743268; call rule not given here); conditions: Cy5-oligo bound E. coli SSB, fluorescence interference
# [4] = tested on: Hepatitis C virus NS3 helicase; assay: blockers of NS3h binding to DNA – biochemical, fluorescence polarization, NIH Clinical Collection, primary screen (AID 743270; call rule not given here); conditions: NS3 helicase binding to Cy5-dT15 DNA, stronger effect = higher value, concentration not given here
# [5] = molecular target: Single-stranded DNA-binding protein (Escherichia coli (strain K12)) (UniProt P0AGE0); assay: SSB-ssDNA binding inhibitors – biochemical, fluorescence polarization, NIH Clinical Collection, counter-screen for HCV NS3 helicase inhibitor project (AID 743271; in the data active = inhibition above about 28%); conditions: E. coli SSB-DNA binding, stronger effect = higher value, concentration not given here
# [6] = compounds distorting NS3 helicase fluorescence signal – biochemical, NIH Clinical Collection, artefact control for HCV NS3 helicase inhibitor project (AID 743272; call rule not given here;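 note: HCV NS3 helicase with a Cy5 labelled single stranded DNA probe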); conditions: fluorescence interference counterscreen, HCV NS3 helicase assay; stronger effect = lower value
# [7] = Wnt pathway potentiators raising nuclear beta-catenin – imaging, WNT3A-conditioned medium, mouse C2C12, NPC library, primary screen (AID 1117326; in the data active = nuclear beta-catenin stimulation mostly above about 4.2%, no sharp cut-off; inactive = mostly below about 10%); conditions: stronger effect = higher value
# [8] = stimulators of insulin release from INS-1E, primary screen, cell-based, 5 mM glucose, NPC library (AID 1117329;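 active = compound raises insulin release from rat beta cells at 5 mM glucose, no numeric limit stated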); conditions: rat INS-1E insulin secretion, at 10 µM, stronger effect = higher value
# [9] = growth inhibition of GSK3B-pretreated HCT116 cells – cell-based, CellTiter-Glo, 0.2 to 20 µM (AID 1117336;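 active = compounds lowering colon cancer cell viability after pretreatment blocking the GSK3B kinase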); conditions: HCT116 viability after GSK3B inhibitor, at 20 µM, stronger effect = higher value
# [10] = inhibition of endothelial tube formation, primary screen, imaging, VEGF stimulated, CD31 staining, tube area, NPC library (AID 1117340;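 active = compound that reduces growth-factor-driven endothelial tube area in a mixed cell culture, no cutoff stated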); conditions: VEGF-stimulated ADSC/ECFC co-culture, at 10 µM, stronger effect = higher value
# [11] = GLP1 release stimulators, primary, NCI-H716, NPC library (AID 1117341;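 active = compound raises GLP1 secretion from the human gut endocrine cells, with no numeric limit stated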); conditions: NCI-H716 cells, at 10 µM, stronger effect = higher value
# [12] = HCT116 colon cancer cell growth inhibition, primary screen, CellTiter-Glo luminescence, NPC library (AID 1117342;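 active = compounds that lower survival of HCT116 colon cancer cells in the luminescence readout, no numeric limit stated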); conditions: at 20 µM (top of the series)
# [13] = reduced SW480 viability measured with CellTiter-Glo, NPC library, primary (AID 1117343;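 active = compounds that lower viability of the colon cancer cells in the luminescence readout, with no numeric limit stated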); conditions: CellTiter-Glo luminescence; at 20 µM (top of the series)
# [14] = NPC library primary testing for decreased DLD-1 cell viability via CellTiter-Glo (AID 1117346;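 active = compounds that lower survival of DLD-1 colon cancer cells in the luminescence readout, no cutoff given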); conditions: DLD-1 viability, CellTiter-Glo luminescence; at 20 µM (top of the series)
# [15] = molecular target: 6-phosphogluconate dehydrogenase, decarboxylating (Homo sapiens) (UniProt P52209); assay: inhibition of human phosphogluconate dehydrogenase – biochemical, recombinant enzyme, NADPH absorbance, primary screen (AID 1159550;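 active = at least 20% inhibition of 6-phosphogluconate dehydrogenase activity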); conditions: recombinant 6PGD, NADPH absorbance 341 nm; at 10 µM; stronger effect = higher value
# [16] = viability loss in pontine glioma line – cell-based, JHH-DIPG-1, MIPE4.0, CellTiter-Glo, qHTS, dose response (AID 1347062; cut-off not given, nearly all actives have AC50 up to about 27 µM;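 for AC50: cells exposed to compound for two days before readout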); conditions: JHH-DIPG-1 viability, CellTiter-Glo ATP luminescence
# [17] = viability loss in pontine glioma line – cell-based, SU-DIPG-IV, MIPE4.0, CellTiter-Glo, qHTS, dose response (AID 1347063; cut-off not given, nearly all actives have AC50 up to about 30 µM;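 note: compound exposure lasted 48 hours before the viability readout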); conditions: CellTiter-Glo ATP luminescence
# [18] = viability loss in pontine glioma line – cell-based, SU-DIPG-XIII, MIPE5.0, CellTiter-Glo, qHTS, dose response (AID 1347064; cut-off not given, nearly all actives have AC50 up to about 23 µM); conditions: CellTiter-Glo ATP luminescence
# [19] = growth inhibition of DIPG cells – cell-based, MIPE4.0 library, CellTiter-Glo luminescence, qHTS (AID 1347066; cut-off not given, nearly all actives have AC50 up to about 30 µM;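 note: cells exposed to compound for 48 hours before readout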); conditions: SU-DIPG-VI viability, CellTiter-Glo ATP luminescence
# [20] = growth inhibition of DIPG cells – cell-based, MIPE5.0 library, qHTS (AID 1347068; cut-off not given, nearly all actives have IC50 up to about 30 µM); conditions: SU-DIPG-XXV viability
# [21] = viability loss with induced miR-34 in A549 – imaging, A549 dox-inducible miR-34, nuclei and caspase counts, primary screen (AID 1347080;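 active = compounds whose cell count with miR-34 switched on is under 0.7 times the count with it off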); conditions: A549 miR-34 inducible, Hoechst nuclei count, 48 h
# [22] = compounds altering HSF1 focus formation in cells – imaging, Selleck Cancer Library (AID 1347162; in the data active = plate-normalised HSF1 focus index below about 0.46); conditions: human cells, HSF1 nuclear foci imaging, at 10 µM; SSMD: measured here: HSF1 foci SSMD mean; cell count: measured here: cell number; plate-normalised HSF1 focus index: stronger effect = lower value
# [23] = MELAS cybrid and Rieske KO viability enhancers – cell-based, MELAS cybrids, Rieske KO mouse fibroblasts, CellTiter-Glo, primary screen (AID 1508586;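 active = mean z-score across replicates of 1.96 or higher in either the MELAS or the Rieske mutant cell line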;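 note: z relative to plate mean and SD of compound and empty wells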); conditions: low glucose
# [24] = molecular target: NAD(+) hydrolase SARM1 (Homo sapiens) (UniProt Q6SZW1); assay: blocking NAD cleavage by SARM1 SAM-TIR – cell lysate, NAD-Glo luminescence (AID 1508614;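 active = compound whose remaining NAD level is above about 45 nM, limit read from the data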;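 note: higher remaining NAD means stronger inhibition of SARM1 NADase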); conditions: SAM-TIR HEK293T lysate NADase, at 1 µM, stronger effect = higher value
# [25] = molecular target: Mitogen-activated protein kinase 7 (Homo sapiens) (UniProt Q13164); assay: Gal4-ERK5 driven luciferase induction – cell-based, HTS, primary screen (AID 1508626;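 active = luciferase signal above three times the same-plate solvent-only control wells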;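 note: luciferase driven by Gal4-ERK5 fusion binding five Gal4 sites before minimal TATA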); conditions: HeLa Gal4-ERK5 transactivation, 18 h, at 5 µM, stronger effect = higher value
# [26] = galactose survival enhancers in mitochondrial complex I cybrids – cell-based, galactose medium, ATP luminescence, primary screen (AID 1645843;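 active = z-score of at least 1.8 in each of two replicates, scored against plate mean and spread of sample wells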;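 note: positive z means more ATP and so rescue of galactose-driven cybrid death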); conditions: complex I mutant cybrid cells, 72 h, stronger effect = higher value
# F380Y = assay: BK channel mutant inhibitors and activators – cell-based, U2OS BacMam, thallium flux, beta subunits, selectivity assay, profiling panel (AID 1259406); conditions: U2OS BacMam BK variants, at 30 µM;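 note: initial slope of Thallos dye fluorescence rise after thallium is added; log ratio against the mean of 0.3% DMSO vehicle wells on the same plate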
# F380Y/beta1 = assay: as above; conditions: U2OS BacMam BK variants, at 30 µM
# F380Y/beta2Delta = assay: as above; conditions: U2OS BacMam BK variants, at 30 µM
# F380Y/beta4 = assay: as above; conditions: U2OS BacMam BK variants, at 30 µM
# [27] = molecular target: Calcium-activated potassium channel subunit alpha-1 (Homo sapiens) + Leucine-rich repeat-containing protein 26 (Homo sapiens) (UniProt Q12791+Q2I0M4); assay: as above; conditions: U2OS BacMam BK variants, F380Y/Slo1WT/gamma1, at 30 µM
# R275C = assay: as above; conditions: U2OS BacMam BK variants, at 30 µM
# R275C/beta1 = assay: as above; conditions: U2OS BacMam BK variants, at 30 µM
# R275C/beta2Delta = assay: as above; conditions: U2OS BacMam BK variants, at 30 µM
# R275C/beta4 = assay: as above; conditions: U2OS BacMam BK variants, at 30 µM
# R275C/Slo1WT/beta2 = assay: as above; conditions: U2OS BacMam BK variants, at 30 µM
# [28] = viability loss in pontine glioma line – cell-based, SU-DIPG-XVII, MIPE5.0, CellTiter-Glo, qHTS, dose response (AID 1347060; cut-off not given, nearly all actives have AC50 up to about 26 µM); conditions: CellTiter-Glo ATP luminescence
# [29] = viability loss in pontine glioma line – cell-based, SU-DIPG-XIII, MIPE4.0, CellTiter-Glo, qHTS, dose response (AID 1347061; cut-off not given, nearly all actives have AC50 up to about 37 µM;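 note: cells exposed to compound for 48 hours before readout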); conditions: CellTiter-Glo ATP luminescence
# [30] = JHH-DIPG-1 glioma cell viability, MIPE5.0 library, CellTiter-Glo luminescence, qHTS (AID 1347067; cut-off not given, nearly all actives have AC50 up to about 26 µM;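 note: cells exposed to compound for 48 hours before readout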); conditions: JHH-DIPG-1 glioma viability, CellTiter-Glo ATP luminescence
# [31] = stronger effect = lower value, cell number ratio, induced over uninduced
# [32] = measured here: relative caspase fold change +Dox/-Dox
# [33] = measured here: total cells with miR-34 induction, stronger effect = lower value
# [34] = measured here: total cells without miR-34 induction
# [35] = MELAS cybrid survival, CellTiter-Glo 48 h, stronger effect = higher value
# [36] = Rieske KO mouse fibroblast survival, CellTiter-Glo 72 h
# Chain of NAD(+) hydrolase SARM1 (Homo sapiens) (Q6SZW1 whole entry, looked up, the tested form may be a part): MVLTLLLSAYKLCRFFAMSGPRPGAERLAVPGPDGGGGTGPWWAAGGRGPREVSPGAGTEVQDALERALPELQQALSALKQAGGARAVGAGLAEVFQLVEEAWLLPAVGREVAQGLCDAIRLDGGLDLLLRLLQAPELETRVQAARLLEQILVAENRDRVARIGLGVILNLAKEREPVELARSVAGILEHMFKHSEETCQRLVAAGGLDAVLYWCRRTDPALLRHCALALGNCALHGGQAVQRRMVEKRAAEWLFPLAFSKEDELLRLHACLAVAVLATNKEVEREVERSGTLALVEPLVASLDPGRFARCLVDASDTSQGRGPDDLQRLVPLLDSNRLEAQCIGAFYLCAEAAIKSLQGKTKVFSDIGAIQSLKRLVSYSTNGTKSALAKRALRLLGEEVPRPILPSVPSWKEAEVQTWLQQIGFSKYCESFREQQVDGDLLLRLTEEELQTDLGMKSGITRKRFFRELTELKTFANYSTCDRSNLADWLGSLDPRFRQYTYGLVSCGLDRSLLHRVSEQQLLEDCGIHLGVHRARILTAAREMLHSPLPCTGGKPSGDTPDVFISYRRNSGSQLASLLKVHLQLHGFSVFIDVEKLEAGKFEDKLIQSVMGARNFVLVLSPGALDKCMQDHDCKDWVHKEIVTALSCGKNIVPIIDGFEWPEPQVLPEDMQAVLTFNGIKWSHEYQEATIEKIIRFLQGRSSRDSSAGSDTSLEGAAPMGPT
# Chain of 6-phosphogluconate dehydrogenase, decarboxylating (Homo sapiens) (P52209 whole entry, looked up): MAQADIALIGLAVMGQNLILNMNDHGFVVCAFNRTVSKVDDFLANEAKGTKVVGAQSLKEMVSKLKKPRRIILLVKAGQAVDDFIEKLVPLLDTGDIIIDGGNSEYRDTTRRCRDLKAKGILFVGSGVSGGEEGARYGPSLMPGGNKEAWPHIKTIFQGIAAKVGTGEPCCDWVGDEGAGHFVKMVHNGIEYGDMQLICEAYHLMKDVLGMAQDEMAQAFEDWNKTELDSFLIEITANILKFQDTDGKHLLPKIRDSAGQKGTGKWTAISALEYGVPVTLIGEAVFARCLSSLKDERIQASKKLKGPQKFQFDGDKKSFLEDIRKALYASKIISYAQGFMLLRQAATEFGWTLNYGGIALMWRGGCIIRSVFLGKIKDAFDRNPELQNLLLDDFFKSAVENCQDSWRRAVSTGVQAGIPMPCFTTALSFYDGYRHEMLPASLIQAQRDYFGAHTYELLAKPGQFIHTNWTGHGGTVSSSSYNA
# Chain of Calcium-activated potassium channel subunit alpha-1 (Homo sapiens) + Leucine-rich repeat-containing protein 26 (Homo sapiens) (Q2I0M4 whole entry, looked up, one chain of several): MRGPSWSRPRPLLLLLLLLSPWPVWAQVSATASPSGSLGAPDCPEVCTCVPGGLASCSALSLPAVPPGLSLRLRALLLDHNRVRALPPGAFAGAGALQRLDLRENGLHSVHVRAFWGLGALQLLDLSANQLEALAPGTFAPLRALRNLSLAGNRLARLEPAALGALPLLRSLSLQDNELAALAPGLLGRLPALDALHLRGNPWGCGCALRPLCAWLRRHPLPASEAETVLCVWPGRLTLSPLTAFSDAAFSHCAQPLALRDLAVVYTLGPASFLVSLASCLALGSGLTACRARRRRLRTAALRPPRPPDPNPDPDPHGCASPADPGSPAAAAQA
# Chain of Mitogen-activated protein kinase 7 (Homo sapiens) (Q13164 whole entry, looked up, the tested form may be a part): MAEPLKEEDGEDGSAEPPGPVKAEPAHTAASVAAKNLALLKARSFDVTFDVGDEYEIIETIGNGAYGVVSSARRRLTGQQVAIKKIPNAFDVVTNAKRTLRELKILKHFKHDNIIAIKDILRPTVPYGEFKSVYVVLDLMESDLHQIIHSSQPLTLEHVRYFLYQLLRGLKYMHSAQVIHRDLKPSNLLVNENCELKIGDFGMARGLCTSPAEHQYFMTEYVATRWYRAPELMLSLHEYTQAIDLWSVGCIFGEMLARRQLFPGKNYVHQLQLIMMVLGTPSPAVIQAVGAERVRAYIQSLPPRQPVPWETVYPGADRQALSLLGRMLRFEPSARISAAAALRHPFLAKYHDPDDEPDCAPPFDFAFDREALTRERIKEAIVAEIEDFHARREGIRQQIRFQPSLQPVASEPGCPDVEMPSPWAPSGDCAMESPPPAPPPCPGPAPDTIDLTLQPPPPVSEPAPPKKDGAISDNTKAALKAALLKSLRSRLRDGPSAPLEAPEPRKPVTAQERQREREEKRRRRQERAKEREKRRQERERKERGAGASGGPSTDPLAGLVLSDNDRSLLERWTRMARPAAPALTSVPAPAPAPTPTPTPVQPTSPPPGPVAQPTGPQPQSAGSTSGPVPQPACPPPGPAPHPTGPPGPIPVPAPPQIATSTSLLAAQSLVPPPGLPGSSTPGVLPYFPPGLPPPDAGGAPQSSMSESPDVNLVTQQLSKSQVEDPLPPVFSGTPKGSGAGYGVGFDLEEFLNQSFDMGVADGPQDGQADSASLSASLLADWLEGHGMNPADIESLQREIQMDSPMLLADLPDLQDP
compound,measurement,setting,value
CC(=O)O[C@]1(C(C)=O)CC[C@H]2[C@@H]3C=C(C)C4=CC(=O)CC[C@]4(C)[C@H]3CC[C@@]21C,survival,[1],3.08 (inactive)
same,parasite load remaining,[2],111% (inactive) and 60.7% (inactive) and 27.2% (inactive)
same,viability,[2],93.3% and 69.6% and 81%
same,fluorescence ratio,[3],1.01 (inactive)
same,inhibition,[4],3.56% (inactive)
same,inhibition,[5],3.75% (inactive)
same,fluorescence ratio,[6],0.98 (inactive)
same,nuclear beta-catenin stimulation,[7]; at 10 µM,2.7% (inactive)
same,nuclear beta-catenin stimulation,"[7]; stimulation, at 2 µM",1.9%
same,insulin secretion stimulation,[8],0.1% (inactive)
same,viability decrease,[9],-86.9% (inactive)
same,tube area decrease,[10],-10.2% (inactive)
same,GLP1 secretion stimulation,[11],0% (inactive)
same,inhibition of viability,[12],46.5% (inactive)
same,viability decrease (inhibition),[13],59.6% (active)
same,viability decrease (inhibition),[14],22.4% (inactive)
same,inhibition,[15],-2.23% (inactive)
same,AC50,[16],11.8 µM (active)
same,AC50,[17],8.33 µM (active)
same,outcome,[18],inactive
same,outcome,[19],inactive
same,outcome,[20],inactive
same,fold change,[21]; [31],0.793 (inactive) and 0.839 (inactive)
same,fold change,[21]; [32],1.65 and 1.15
same,cell count,[21]; [33],7300 and 6980
same,cell count,[21]; [34],9200 and 8320
same,SSMD,[22],0.639
same,cell count,[22],7050
same,plate-normalised HSF1 focus index,[22],1.04 (inactive)
same,z-score,[23]; [35],-0.444 (inactive) and 0.0969 (inactive)
same,z-score,[23]; [36],-0.239 and -0.33
same,remaining NAD,[24],10 nM (inactive)
same,luciferase signal,[25],52 AU (inactive)
same,z-score,[26],0.025 (inactive)
same,log fold change Tl+ flux,F380Y,0.00819 (inactive)
same,log fold change Tl+ flux,F380Y/beta1,0.018 (inactive)
same,log fold change Tl+ flux,F380Y/beta2Delta,0.0101 (inactive)
same,log fold change Tl+ flux,F380Y/beta4,-0.0433 (inactive)
same,log fold change Tl+ flux,[27],-0.00133 (inactive)
same,log fold change Tl+ flux,R275C,-0.0376 (inactive)
same,log fold change Tl+ flux,R275C/beta1,0.00523 (inactive)
same,log fold change Tl+ flux,R275C/beta2Delta,-0.00852 (inactive)
same,log fold change Tl+ flux,R275C/beta4,-0.0116 (inactive)
same,log fold change Tl+ flux,R275C/Slo1WT/beta2,0.0254 (inactive)
CCC(=O)O[C@]1(C(=O)CCl)[C@@H](C)C[C@H]2[C@@H]3CCC4=CC(=O)C=C[C@]4(C)[C@@]3(F)[C@@H](O)C[C@@]21C,parasite load remaining,[2],49% (inactive) and 35.1% (inactive)
same,viability,[2],110% and 128%
same,fluorescence ratio,[3],1.01 (inactive)
same,inhibition,[4],4.09% (inactive)
same,inhibition,[5],2.57% (inactive)
same,fluorescence ratio,[6],0.96 (inactive)
same,nuclear beta-catenin stimulation,[7]; at 10 µM,4.4% (inactive)
same,nuclear beta-catenin stimulation,"[7]; stimulation, at 2 µM",3.8%
same,insulin secretion stimulation,[8],8.3% (inactive)
same,viability decrease,[9],-89.8% (inactive)
same,tube area decrease,[10],9.1% (inactive)
same,GLP1 secretion stimulation,[11],2.1% (inactive)
same,inhibition of viability,[12],2.9% (inactive)
same,viability decrease (inhibition),[13],41% (inactive)
same,viability decrease (inhibition),[14],15.6% (inactive)
same,inhibition,[15],3.17% (inactive)
same,outcome,[28],inactive
same,outcome,[29],inactive
same,outcome,[16],inactive
same,outcome,[18],inactive
same,outcome,[19],inactive
same,outcome,[30],inactive
same,fold change,[21]; [31],1.05 (inactive) and 0.839 (inactive)
same,fold change,[21]; [32],2.64 and 1.67
same,cell count,[21]; [33],6300 and 6140
same,cell count,[21]; [34],6030 and 7320
same,z-score,[23]; [35],0.507 (inactive) and -0.252 (inactive)
same,z-score,[23]; [36],1.67 and 0.844
same,remaining NAD,[24],10 nM (inactive)
same,luciferase signal,[25],84 AU (inactive)
same,z-score,[26],-1.34 (inactive) and 0.04 (inactive)
same,log fold change Tl+ flux,F380Y,0.112 (active)
same,log fold change Tl+ flux,F380Y/beta1,0.254 (active)
same,log fold change Tl+ flux,F380Y/beta2Delta,0.293 (active)
same,log fold change Tl+ flux,F380Y/beta4,0.236 (active)
same,log fold change Tl+ flux,[27],0.157 (active)
same,log fold change Tl+ flux,R275C,-0.00176 (inactive)
same,log fold change Tl+ flux,R275C/beta1,0.13 (active)
same,log fold change Tl+ flux,R275C/beta2Delta,0.172 (active)
same,log fold change Tl+ flux,R275C/beta4,0.386 (active)
same,log fold change Tl+ flux,R275C/Slo1WT/beta2,0.0324 (inactive)

# — PubChem BioAssay
